Source: PubChem BioAssay AID1159580 (chemical genetic matrix, 2015)
Where “and” joins values, the source holds several entries; their conditions need not be identical. Identical values can stand only once. The campaign covered roughly 5,500 compounds. About 2,000 (36%) were called active. About 18% were inconclusive and are not listed. No stated cut-off is given here; in the data, active means normalized growth mostly below about 0.91 (no sharp cut-off); inconclusive means no clear call, values can overlap the other calls; inactive means mostly above about 0.92. This is one part of the list.

Assay: chemical genetic growth profiling, strain panel (AID 1159580);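 further: tested at 20 µM; growth read once vehicle control cultures reached saturation at 30 °C; 1 = growth at the plate median or of vehicle wells; lower values mean less growth of the strain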
Settings: S. cerevisiae deletion strains, growth OD

Measured: normalized growth

CN1CCN(CCC=C2c3ccccc3Sc3ccc(S(=O)(=O)N(C)C)cc32)CC1
active: locus YAL026C, strain drs2, hits give low values 0.767 | locus YDR137W, strain rgp1, hits give low values 1.23 [resistant] | locus YDR318W, strain mcm21, hits give low values 0.911 | locus YDR388W, hits give low values 0.922 | locus YDR392W, strain spt3, hits give low values 0.456 | locus YER155C, strain BEM2 (second series), hits give low values 0.681 | locus YGL253W, strain hxk2, hits give low values 0.889 | locus YGR252W, strain gcn5, hits give low values 0.711 | locus YHR142W, strain chs7, hits give low values 0.86
inactive: locus YAL013W, strain DEP1, hits give low values 1.01 | locus YAL021C, strain ccr4, hits give low values 0.987 | locus YAL030W, strain snc1, hits give low values 0.991 | locus YBL061C, strain skt5, hits give low values 0.973 | locus YBR009C, strain hhf1, hits give low values 0.931 | locus YBR021W, strain FUR4, hits give low values 0.978 | locus YBR023C, strain chs3, hits give low values 0.919 | locus YBR171W, strain sec66, hits give low values 1.01 | locus YBR229C, strain ROT2, hits give low values 1.01 | locus YBR231C, strain swc5, hits give low values 0.945 | locus YBR279W, strain paf1, hits give low values 0.964 | locus YCL011C, strain gbp2, hits give low values 1.01 | locus YCL016C, strain dcc1, hits give low values 0.971 | locus YCL029C, strain bik1, hits give low values 0.978 | locus YCL061C, strain MRC1, hits give low values 0.953 | locus YCL069W, strain vba3, hits give low values 0.971 | locus YCR088W, strain abp1, hits give low values 1.01 | locus YDL005C, strain med2, hits give low values 0.996 | locus YDL035C, strain GPR1, hits give low values 1 | locus YDL040C, strain nat1, hits give low values 0.993 | locus YDL074C, strain BRE1, hits give low values 0.989 | locus YDL101C, strain DUN1, hits give low values 1 | locus YDL134C, strain PPH21, hits give low values 1 | locus YDL185W, strain tfp1, hits give low values 0.989 | locus YDL192W, strain arf1, hits give low values 0.991 | locus YDR001C, strain nth1, hits give low values 1.01 | locus YDR069C, strain doa4, hits give low values 1 | locus YDR101C, strain arx1, hits give low values 0.95 | locus YDR150W, strain NUM1, hits give low values 1.02 | locus YDR159W, strain sac3, hits give low values 0.936 | locus YDR162C, strain NBP2, hits give low values 1 | locus YDR195W, strain ref2 1.1 | locus YDR297W, strain sur2, hits give low values 0.975 | locus YDR334W, strain swr1, hits give low values 1.01 | locus YDR335W, strain msn5, hits give low values 0.953 | locus YDR502C, strain sam2, hits give low values 0.931 | locus YEL003W, strain gim4, hits give low values 1.01 | locus YEL037C, strain rad23, hits give low values 1 | locus YEL061C, strain CIN8 (second series), hits give low values 0.998 | locus YEL061C, strain CIN8, hits give low values 1.02 | locus YER015W, strain faa2, hits give low values 0.985 | locus YER016W, strain bim1, hits give low values 0.992 | locus YER110C, hits give low values 0.977 | locus YER111C, strain swi4, hits give low values 0.988 | locus YER155C, strain BEM2, hits give low values 0.999 | locus YER167W, strain BCK2, hits give low values 1 | locus YFR010W, strain ubp6, hits give low values 0.965 | locus YGL078C, strain dbp3, hits give low values 0.996 | locus YGL086W, strain mad1, hits give low values 0.946 | locus YGL167C, strain pmr1, hits give low values 1.01 | locus YGL173C, strain kem1, hits give low values 0.969 | locus YGL227W, strain vid30, hits give low values 1.02 | locus YGL240W, strain doc1, hits give low values 0.921 | locus YGL248W, strain PDE1, hits give low values 1 | locus YGR135W, strain pre9, hits give low values 0.904 | locus YHR013C, strain ard1, hits give low values 0.944 | locus YHR027C, strain rpn1, hits give low values 0.99 | locus YHR030C, strain SLT2, hits give low values 1.01 and 0.981 | locus YHR079C, strain IRE1 (second series), hits give low values 0.933 | locus YHR079C, strain IRE1, hits give low values 0.98 | locus YHR094C, strain hxt1, hits give low values 0.972 | locus YHR129C, strain ARP1, hits give low values 1.01 | locus YHR200W, strain rpn10, hits give low values 0.96 | locus YIL066C, strain RNR3, hits give low values 1.01 | locus YIL073C, strain SPO22, hits give low values 1.02 | locus YIL125W, strain kgd1, hits give low values 0.997 | locus YIR030C, strain dcg1, hits give low values 0.98 | locus YJL092W, strain hpr5, hits give low values 0.977 | locus YJL095W, strain BCK1 (second series), hits give low values 0.973 | locus YJL095W, strain BCK1, hits give low values 0.992 and 0.978 | locus YJL115W, strain asf1, hits give low values 1 | locus YJL129C, strain trk1, hits give low values 1.03 | locus YJL134W, strain LCB3, hits give low values 1.01 | locus YJL154C, strain vps35, hits give low values 1.01 | locus YJL164C, strain tpk1, hits give low values 0.972 | locus YJL166W, strain qcr8, hits give low values 0.979 | locus YJL168C, strain set2, hits give low values 0.971 | locus YJL187C, strain SWE1 (second series), hits give low values 1.01 | locus YJL187C, strain SWE1, hits give low values 0.994
